High-throughput results from PubChem.
The list is not random: actives were taken first. Their share in the collection is about 3.3%.
GBA mod = human lysosomal glucosylceramidase modulation. P04062. purified enzyme, resorufin glucoside fluorescence (screen aimed at inhibitors), 20 min. actives 1.1% (n = 48,000). AID 360. Potency, µM; in the data active means potency below about 15 µM;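 further: potency means the concentration at half of the fitted maximal effect; the screen sought inhibitors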
Target sequence (P04062 whole entry, looked up): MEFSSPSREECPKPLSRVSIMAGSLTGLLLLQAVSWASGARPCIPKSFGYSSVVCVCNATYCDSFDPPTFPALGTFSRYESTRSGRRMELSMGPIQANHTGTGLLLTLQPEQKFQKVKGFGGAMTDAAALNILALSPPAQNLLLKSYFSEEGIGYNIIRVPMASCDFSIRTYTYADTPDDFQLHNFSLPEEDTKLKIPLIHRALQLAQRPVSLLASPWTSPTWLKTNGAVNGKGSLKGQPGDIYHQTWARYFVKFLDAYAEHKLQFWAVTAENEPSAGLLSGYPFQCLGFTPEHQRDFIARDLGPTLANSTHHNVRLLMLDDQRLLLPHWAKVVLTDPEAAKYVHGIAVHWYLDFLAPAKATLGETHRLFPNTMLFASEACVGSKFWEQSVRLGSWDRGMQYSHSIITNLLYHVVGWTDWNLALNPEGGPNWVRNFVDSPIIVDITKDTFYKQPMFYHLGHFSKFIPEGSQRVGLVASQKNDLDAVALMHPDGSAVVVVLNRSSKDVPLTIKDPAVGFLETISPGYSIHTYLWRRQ
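Wild-type enzyme at 0.2 nM final in 50mM citric acid/KH2PO4, 10mM sodium taurocholate, 0.01% tween-20, pH 5.9, with resorufin beta-D-glucopyranoside at 30 uM final. Compounds titrated, 20 min at RT, red fluorescence read; AC50 from titration.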
HBB splice mod = hemoglobin beta splicing modulation; Potency, µM (top dose mostly 46.1 µM), for the others: at the highest dose activation, most hits filed as activators; actives 0.06% (n = 65,000); HBB splicing reporter cell assay, activation; EGFP reporter with mutant IVS2-654 intron; response scale: normalised to 500 nM splice-correcting PNA; further: potency means the concentration at half of the fitted maximal effect; 0% is about no effect
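HeLa cells stably expressing EGFP interrupted by mutant beta-globin intron 2 (IVS2-654), 500/well in 2% FCS. Treated with compound for 2 days at 37C. Splicing correction scored as total well GFP intensity (488 nm excitation, 500-520 nm emission); 500 nM antisense PNA served as control.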
Ub-GFP proteasome = ubiquitin-GFP accumulation via proteasome inhibition; 67,000 tested, under 10 active; AID 526; Ubiquitin-GFP reporter cells, proteasome inhibition, GFP fluorescence; response scale: untreated = 0%, 10 µM MG-132 = 100%; Potency, µM (titrated, usually from 45.9 µM), for the others: top-dose activation (GFP accumulation), hits mostly activators; active means well fitted activation curve with a large enough effect, not every such curve was filed as active; further: potency means the concentration at half of the fitted maximal effect
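U2OS cells stably expressing ubiquitin(G76V)-GFP, seeded overnight in 0.5% FBS medium, were exposed to compounds (qHTS, 46 uM to 2.9 nM) for 4 hr at 37 °C. GFP-positive cells were counted by laser cytometry (488 ex/515 em), normalized between basal and 10 uM MG-132.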
Epigenetic mod = epigenetic GFP locus derepression in mouse cells; mouse C127i GFP locus derepression, cytometry, 30 h; Potency, µM (doses to about 46.1 µM), for the others: at the highest dose GFP derepression (activation); actives 0.09% (n = 68,000); further: % of control where 0% means no effect
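Read-out is the number of GFP-positive cells, scored as fluorescent objects 20 to 120 um wide, reflecting derepression of a silenced CMV-GFP reporter in murine C127i cells after 30 h compound exposure at 37 C.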
Luciferase inh = blocks Photinus pyralis firefly luciferase activity; AID 411; P08659; purified firefly luciferase, luminescence, 8 min; actives 2.2% (n = 72,000); Potency, µM (top dose mostly 57.1 µM), inactives show at the top dose activity change, negative = inhibition, actives largely listed as inhibitors; further: potency means the concentration at half of the fitted maximal effect; on the % scale 0 is the no-effect control and ±100 the full control effect; nearly all actives have a fitted effect of over 40% in size
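Inhibition of light generation by firefly luciferase from ATP and luciferin was profiled with concentration-response curves per sample, ATP held at 10 uM within the enzyme's linear range. Plates were read by luminescence after an 8-minute ambient incubation.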
Bst PK mod = alters activity of Bacillus stearothermophilus pyruvate kinase. purified pyruvate kinase, luminescence ATP production; ribose 5-phosphate activator present at AC10. Potency, µM. actives 1.2% (n = 51,000). AID 361; in the data active means potency below about 11 µM;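 the screen sought inhibitors and activators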;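 further: potency means the concentration at half of the fitted maximal effect; scaled between full activation by ribose 5 phosphate and full inhibition by luteolin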
The depositor's hits bear a star; [ ] = dose if it differs, or a comment. Unless noted, the call rests on the fitted dose curve; in most records, active means well fitted curve in the direction sought with a large enough effect; inconclusive means small, poorly fitted or top-dose-only effect, or another doubt; inactive means no such curve, though single readings can be large; an effect the other way counts as inactive or inconclusive.

`Nc1ncnc2c1nc(Br)n2[C@H]1O[C@H]2COP(=O)(O)O[C@H]2[C@@H]1O` gave Ub-GFP proteasome 2.6%, Epigenetic mod -1.4% and Luciferase inh 0.0%.
For CO/N=C(\C(=O)N[C@@H]1C(=O)N2C(C(=O)[O-])=C(C[N+]3(C)CCCC3)CS[C@@H]12)c1csc(N)n1 the results were HBB splice mod -0.6%[20.6 µM], Ub-GFP proteasome 3.1%[20.5 µM], Epigenetic mod -0.5%[20.6 µM] and Luciferase inh 1.9%[25.5 µM].
For CCCC1C(c2ccco2)NC(c2ccco2)CC1(C)O (stereo not given) the results were GBA mod >76.9, HBB splice mod -1.8%, Ub-GFP proteasome -0.6%, Epigenetic mod 5.7%, Luciferase inh 12.6µM* and Bst PK mod inconclusive.
Screening CCc1ccc(O)c(N=Cc2ccccc2O)c1 returned HBB splice mod -0.2%[9.22 µM], Ub-GFP proteasome -7.4%, Epigenetic mod -6.9% and Luciferase inh -1.7%.
For COCCCn1c(SCC(=O)NC2CCCC2)nnc1-c1ccco1 the results were GBA mod >76.9, Ub-GFP proteasome 3.7%, Epigenetic mod -3.4%, Luciferase inh 1.5% and Bst PK mod >57.
Screening CC(C)=CCC/C(C)=C/CO/N=C1/C[C@@H](O)[C@@H](O)[C@@H]2[C@@H]3C(=O)N(c4cccc(Oc5ccccc5)c4)C(=O)[C@H]3CC[C@H]12 returned HBB splice mod -0.8%[9.22 µM] and Luciferase inh 0.9%[11.4 µM].
Screening CCc1ccc(NC(=O)c2cc(-c3ccc(OC)cc3)on2)cc1 returned GBA mod >76.9, HBB splice mod -2.7%, Ub-GFP proteasome -4.3%, Epigenetic mod 1.4%, Luciferase inh 2.7% and Bst PK mod >57.
`Cc1ccc(C(=O)Nc2ccc3c(c2)ncn3C)cc1` gave HBB splice mod -0.9%, Ub-GFP proteasome 1.7%, Epigenetic mod -2.7% and Luciferase inh 25.1µM*.
`CCOC(=O)c1ccc(NC(=O)N2CCN(CCc3ccccc3)CC2)cc1` gave GBA mod >76.9, HBB splice mod -0.1%, Ub-GFP proteasome -0.9%, Epigenetic mod 5.7% and Luciferase inh 25.1µM*.
`O=C(Nc1nc(-c2ccccc2)cs1)c1cccs1` gave HBB splice mod -0.7%[9.22 µM], Ub-GFP proteasome -11.7%, Epigenetic mod -2.2% and Luciferase inh 12.6µM*.
Screening Cc1ccc2cc3c(N)c(C(=O)N4CCOCC4)sc3nc2c1 returned GBA mod >76.9, Ub-GFP proteasome 0.0%, Epigenetic mod -2.4%, Luciferase inh 12.6µM* and Bst PK mod 11.1*.
Nc1nc(CN2CCN(c3ccccc3)CC2)nc(N2CCCc3ccccc32)n1 was read as GBA mod inconclusive, HBB splice mod 3.0%[1.84 µM], Ub-GFP proteasome 17.6%, Epigenetic mod -0.4%, Luciferase inh -1.5% and Bst PK mod >57.
